Bioassay records deposited in PubChem by National Center for Advancing Translational Sciences (NCATS).
HepG2 viability: qHTS for Inhibitors of TGF-b: Cytotox Counterscreen; AID 588856, 2011; Potency, µM (highest dose often 46.1 µM), without a hit: top-dose activity change, negative = cytotoxicity, usual class: cytotoxic; HepG2 CAGA-GFP viability, ATP luminescence, 18 h; actives 0.76% (n = 410,000)
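HepG2 CAGA-GFP cells (1000/well, DMEM with 1% FBS) received compound, then TGF-beta at 500 pg/mL final, and were incubated 18 hours at 37 degrees C. Viability was read by CellTiter-Glo luminescence. Media-only wells were set as complete cell-killing and DMSO as no toxicity.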
TGFb SMAD3 inh: qHTS for Inhibitors of TGF-b; HepG2 CAGA-GFP TGF-b/SMAD3 reporter, GFP fluorescence, 18 h; TGF-beta stimulated, 500 pg/mL final; actives 1.2% (n = 410,000); Potency, µM (top dose mostly 46.1 µM), without a hit: top-dose activity, negative = inhibition, hits mostly inhibitors; AID 588855, 2011; also: % is scaled to controls: 0 for no effect and ±100 for the full control effect; nearly all actives have a fitted effect of over 65% in size
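Smad-responsive CAGA-GFP expression was quantified in HEPG2 cells exposed to compounds and 500 pg/mL final TGF-beta for 18 h at 37 degrees C; unstimulated wells defined full inhibition.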
ATXN2 expr inh: Primary qHTS for Inhibitors of ATXN expression | Potency, µM (doses to about 57 µM), for inactives: top-dose activity change, negative = inhibition, actives largely listed as inhibitors | HEK-293 ATXN2-luciferase reporter, luminescence, 24 h | actives 0.72% (n = 360,000); also: % is scaled to controls: 0 for no effect and ±100 for the full control effect; nearly all actives have a fitted effect of over 55% in size
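qHTS (up to 57 uM final) was run with 24 h compound exposure of reporter cells at 37 °C. Each well was multiplexed: SteadyGlo luminescence measured ATXN2-luciferase expression after a fluorogenic Gly-Phe-AFC viability readout (25 uM final).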
ATXN viability: Viability Counterscreen for Primary qHTS for Inhibitors of ATXN expression; S2 cells (HEK-293 line with an ATXN2-luciferase reporter) viability, CellTiter-Fluor protease fluorescence, 24 h; Potency, µM (titrated, usually from 56.7 µM), most hits filed as cytotoxic; actives 0.49% (n = 400,000); also: nearly all actives have a fitted effect of over 40% in size
KB-3-1 tox: qHTS assay for MDR1-selective chemotherapeutics: Primary screen using the parental adenocarcinoma cell KB-3-1. KB-3-1 viability, CellTiter-Glo ATP luminescence, 72 h. actives 1.4% (n = 400,000). Potency, µM (doses to about 46.1 µM), most hits filed as cytotoxic; also: % is scaled to controls: 0 for no effect and ±100 for the full control effect; nearly all actives have a fitted effect of over 60% in size
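Screening of KB-3-1 cells (DMEM, 10% FBS, phenol-red free) ran from lowest to highest compound concentration; after 72 h at 37 °C viability was read luminescently and curves fitted.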
KB-V1 MDR tox: qHTS assay for MDR1-selective chemotherapeutics: Primary screen using the drug-selected MDR subline cells KB-V1 | KB-V1 MDR cells viability, CellTiter-Glo, 72 h | Potency, µM (series often up to 46.1 µM), actives largely listed as cytotoxic | actives 3.4% (n = 400,000); also: % is scaled to controls: 0 for no effect and ±100 for the full control effect; nearly all actives have a fitted effect of over 60% in size
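Cytotoxicity via CellTiter-Glo luminescence after 72 h compound exposure at 37 degrees C. Cells: drug-selected KB-V1 line, DMEM phenol-red free plus 10% FBS. Compounds tested at multiple concentrations; normalized data fitted to concentration-effect curves.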
* hit, by the source's call; i = inactive; ? = inconclusive; . = no result shown; ! = a repeat was not active. Only some compounds are listed: those with a hit (about 5.9% of all), similar ones and a draw of the others. Calls follow the shape of the dose curve; as a rule, active = well fitted curve in the direction sought with a large enough effect; inconclusive = small, poorly fitted or top-dose-only effect, or another doubt; inactive = no such curve, though single readings can be large; an effect the other way counts as inactive or inconclusive. Potency is read from the fitted curve at half-maximal effect.

SMILES | HepG2 viability | TGFb SMAD3 inh | ATXN2 expr inh | ATXN viability | KB-3-1 tox | KB-V1 MDR tox
CCOC(=O)c1c(NC(=O)C2C3C=CC(C3)C2C(=O)O)sc2c1CCCC2 (centres undefined) | -14.4% | -12.5% | -17.4% | i | i | i
Cc1ccc(C(=O)NC2c3ccccc3-c3ccccc32)cc1 | 10.4% | 4.3% | -12.8% | ? | 6.51µM* | 5.17µM*
Cc1ccnc(NC(=S)N2CCN(c3ccc(N)cc3)CC2)c1 | . | . | . | . | i | i
O=C1NC(=O)C2(CCC(C3CCCCC3)CC2)N1 (centres undefined) | 2.4% | ? | 2.1% | i | ? | 4.11µM*
O=C(Nc1ccc(-c2nc3cc(NC(=O)c4cccs4)ccc3o2)cc1)c1cccs1 | 2.3% | 3.1% | 10µM* | 15.8µM* | ? | ?
COc1ccccc1-c1noc(-c2ccccc2)n1 | -42.8% | -1.7% | 82.4% | i | i | i
O=C(CN1C2CCCC1CC(NC(=O)c1ccccc1)C2)Nc1nccs1 (centres undefined) | 0.5% | 0.0% | -5.1% | i | i | 2.31µM*
Cc1[nH]c2ccccc2c1C(C[N+](=O)[O-])c1ccco1 (centres undefined) | -13.5% | -15.0% | 3.9% | i | i | i
COc1cc(C2C(=O)N(C3CCCCC3)CC(=O)N2CCc2ccccc2)ccc1OC(C)C (centres undefined) | -10.2% | 0.4% | . | . | . | .
CN(C)S(=O)(=O)c1ccc(NC(=O)CN2CCC(Cc3ccccc3)CC2)cc1 | -28.9% | -2.0% | . | ? | i | i
CCCC[C@H]1CCCO[C@@](C(=O)NCc2cc(C)n(C)n2)(C(F)(F)F)C1 | -16.0% | ? | . | . | . | .
Cc1cc(Cl)ccc1NC(=S)N1CCN(Cc2ccccc2)CC1 | -9.0% | ? | -1.4% | i | i | 23.1µM*
Cc1nc(-c2cccc(NC(=O)c3cccs3)c2)cs1 | -9.9% | 0.7% | 28.5% | i | i | i
COc1ccc(C(=O)C[n+]2ccccc2Cl)cc1 | -54.0% | ? | . | . | i | i
Cc1cccc(NC(=O)C2CCN(S(=O)(=O)c3cccc4nsnc34)CC2)n1 | -4.9% | -7.1% | -16.8% | ? | i | i
N#CC1=C(N)OC2=C(CC/C2=C\c2ccccc2Cl)C1c1ccccc1Cl (centres undefined) | -27.6% | 11.2µM* | . | . | i | ?
CCOC(=O)C1C(=O)CC(C)(O)C(C(=O)OCC)C1c1ccccc1 (centres undefined) | 3.3% | -27.2% | 26.3% | i | i | i
Cc1cc(=O)[nH]c(SCCCOc2ccc(F)cc2)n1 | 1.1% | 6.6% | 4.6% | i | i | 18.4µM*
COc1ccc(CNC(=O)Cc2c(C)c3cc4c(C)coc4cc3oc2=O)cc1OC | -16.4% | -0.6% | . | . | . | .
CC(Sc1nc2ccccc2s1)C(=O)NC1CCCc2ccccc21 (centres undefined) | 9.3% | -14.2% | -13.7% | i | i | 20.6µM*
CC(C)(C)c1ccc(O)c(/C=N\O)c1 | -35.9% | 3.1% | 34.4% | i | i | i
COc1ccc(C(=O)NCC(=O)OCC(=O)c2cccc3ccccc23)cc1 | -4.6% | 2.7% | . | . | ? | i
COc1ccc(C2/C=C\CN(CC(C)C)C(C)C(=O)N2Cc2ccc(F)cc2)cc1 (centres undefined) | -29.4% | ? | . | . | . | .
O=C(CCNS(=O)(=O)c1ccc(Br)cc1)NCc1ccc(Cl)cc1 | 11.2µM* | -10.9% | -10.3% | i | i | i
CC(C)c1ccc(NC(=O)c2cc(S(=O)(=O)NCc3ccccc3Cl)ccc2F)cc1 | -82.2% | ? | ? | . | ? | ?
COc1ccc(SC[C@H](C)CN2CC[C@H](C)CCC2=O)cc1 | -21.9% | -22.0% | ? | ? | 18.4µM*! | 8.2µM*!
